The record followed here is PubChem BioAssay (NCI).

Compounds without any hit were thinned out: in the full panel of roughly 83,000, 20% have a hit.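 Cell lines were cultured in 96-well plates, exposed to a single compound concentration, and assessed for percent growth 48 hours later.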 A number with no mark means an inactive call. Calls of active or inactive are those of the source. The calls were made as follows: active = growth percent below 10; inactive = the rest.

Among the test systems are OVCAR-5 ovarian; OVCAR-4 ovarian; SK-OV-3 ovarian; IGROV1 ovarian; OVCAR-3 ovarian; HS 578T breast; NCI/ADR-RES ovarian; RPMI-8226 leukemia; OVCAR-8 ovarian.
What all share (test): NCI-60 one-dose screen, 48 h (100 = growth as untreated, 0 = no growth, -100 = all killed)
Holding throughout (conditions): 10 µM unless noted

With `Nc1cc2c(cc1C(=O)c1cccc(F)c1)OCCO2`, the growth was 98.2% with OVCAR-5 ovarian; 105% in the assay on OVCAR-4 ovarian; 93.3% in the assay with SK-OV-3 ovarian; 89.7% in the assay on IGROV1 ovarian; 116% in the assay on OVCAR-3 ovarian; 111% in the assay on HS 578T breast. In the assay with NCI/ADR-RES ovarian, the growth was 97.9%.
For `CCCCCCCCN(CCCCCCCC)CCCCCCNc1cc(OC)cc2cccnc12`, the growth in the assay on RPMI-8226 leukemia was 52.3%; in the assay on OVCAR-8 ovarian, 73.3%; in the assay with OVCAR-5 ovarian it was 92.4%; in the assay on OVCAR-4 ovarian, 82.7%; in the assay with SK-OV-3 ovarian, 102%; in the assay on IGROV1 ovarian it was 78.7%. In addition, the growth with HS 578T breast is 111%; with NCI/ADR-RES ovarian, 80.2%.
Regarding `COc1ccc(Nc2[nH]n3c(=O)cc(C)nc3c2C(N)=O)c(OC)c1`, the growth in the assay on RPMI-8226 leukemia is 102%; in the assay with OVCAR-8 ovarian, 97.4%; in the assay on OVCAR-5 ovarian it was 113%; with SK-OV-3 ovarian it was 88.3%; in the assay with IGROV1 ovarian, 107%; in the assay on OVCAR-3 ovarian it was 106%. For the same compound, the growth was 99.2% in the assay with HS 578T breast and 103% with NCI/ADR-RES ovarian.
With `O=S(=O)(NCCNc1nccc(-c2c(-c3ccc(F)cc3)nc3sccn23)n1)c1ccc(F)cc1`, the growth is 68.2% in the assay with OVCAR-8 ovarian; 102% in the assay on OVCAR-5 ovarian; 81.4% with OVCAR-4 ovarian; 92.7% in the assay on SK-OV-3 ovarian; 61.8% in the assay with IGROV1 ovarian; 90.1% in the assay on OVCAR-3 ovarian. The growth with HS 578T breast was 93.8%; in the assay on NCI/ADR-RES ovarian, 81.2%.
`CC1=NC2=CC=CC3=NC(C(Cl)(Cl)Cl)=NC(=N1)N23`: the growth with RPMI-8226 leukemia was 50.3%; in the assay on OVCAR-8 ovarian, 84.9%; with OVCAR-5 ovarian it was 112%; in the assay with SK-OV-3 ovarian, 87.3%; in the assay on OVCAR-3 ovarian, 34.8%; in the assay with HS 578T breast, 62.6%. In the assay with NCI/ADR-RES ovarian, the growth was 81.6%.
Take `O=C1Nc2ccc(Cl)cc2C12Nc1cc(Cl)ccc1S2` (stereo not given): the growth in the assay with RPMI-8226 leukemia is 44.3%; in the assay with OVCAR-8 ovarian, 99.2%; in the assay with OVCAR-5 ovarian it was 113%; with SK-OV-3 ovarian, 108%; in the assay on OVCAR-3 ovarian, 72%; in the assay with HS 578T breast it was 144%. For the same compound, the growth in the assay with NCI/ADR-RES ovarian was 82.5%.
Turning to `Cc1ccc(C(=O)C2=Cc3cc4ccccc4n3Cc3cnnn32)cc1`, the growth is 99.9% in the assay on RPMI-8226 leukemia; 106% in the assay with OVCAR-8 ovarian; 96.2% in the assay on OVCAR-5 ovarian; 104% with OVCAR-4 ovarian; 99.6% with SK-OV-3 ovarian; 104% with IGROV1 ovarian. Moreover, the figures for the growth in the assay on OVCAR-3 ovarian, in the assay on HS 578T breast and with NCI/ADR-RES ovarian were 109%, 94% and 108%, respectively.
For the compound `COc1cccc(-c2cc3c(O)cc(C#N)cc3[nH]2)c1`, the growth was 106% with OVCAR-8 ovarian; 94.7% with OVCAR-5 ovarian; 83.7% in the assay on OVCAR-4 ovarian; 108% in the assay on SK-OV-3 ovarian; 103% in the assay with IGROV1 ovarian; 114% with OVCAR-3 ovarian. Moreover, the growth was 43.6% in the assay with HS 578T breast and 89.2% with NCI/ADR-RES ovarian.
Take `COc1cc(-c2nn(-c3cccc(NC(=O)Nc4cc(C(F)(F)F)cc(C(F)(F)F)c4)c3)cc2-c2ccncc2)ccc1Cl`: the growth in the assay on RPMI-8226 leukemia is -11.7% (active); in the assay with OVCAR-8 ovarian, -12.7% (active); in the assay with OVCAR-5 ovarian, 16.3%; in the assay on OVCAR-4 ovarian, 17.2%; in the assay with SK-OV-3 ovarian it was -9.79% (active); in the assay on IGROV1 ovarian, 19.9%. In addition, the growth with OVCAR-3 ovarian is -57.9% (active); in the assay with HS 578T breast it was -25.8% (active); with NCI/ADR-RES ovarian, 1.11% (active).
Consider `Nc1cc2c([nH]c[n+]2CC#CCCl)c(SCC#CCCl)n1`, for which the growth with RPMI-8226 leukemia is -2.17% (active); in the assay with OVCAR-8 ovarian it was 0.0129% (active); in the assay with OVCAR-5 ovarian it was -76.9% (active); in the assay with SK-OV-3 ovarian, -21.7% (active); in the assay with IGROV1 ovarian, -57% (active); in the assay with OVCAR-3 ovarian it was -21.1% (active). Further, the values for the growth in the assay on HS 578T breast and in the assay with NCI/ADR-RES ovarian were 47.3% and -24.2% (active), respectively.
For `Cc1ccc(NS(=O)(=O)c2cc(C)ccc2C)cc1`, the growth with RPMI-8226 leukemia is 13.6%; in the assay on OVCAR-8 ovarian it was 54.8%; in the assay on OVCAR-5 ovarian, 82.8%; in the assay on OVCAR-4 ovarian, 92.6%; in the assay with SK-OV-3 ovarian it was 56.3%; in the assay on IGROV1 ovarian, 53.8%. The growth with OVCAR-3 ovarian is 3.62% (active); in the assay on NCI/ADR-RES ovarian it was 2.96% (active).
In the case of `O=c1cc/c(=N\Nc2ccccc2)c(=O)/c1=N/Nc1ccccc1`, the growth in the assay with RPMI-8226 leukemia was 18.9%; in the assay with OVCAR-8 ovarian it was 109%; in the assay on OVCAR-5 ovarian, 107%; with OVCAR-4 ovarian, 107%; in the assay with SK-OV-3 ovarian it was 109%; in the assay on IGROV1 ovarian it was 60.1%. Further, in the assay on NCI/ADR-RES ovarian, the growth was 95.2%.
Turning to `O=C(Nc1cccc(-n2cc(-c3ccncc3)c(-c3ccc(Cl)c(O)c3)n2)c1)Nc1ccc(Cl)c(Cl)c1`, the growth is 7.89% (active) in the assay with RPMI-8226 leukemia; 11.7% with OVCAR-8 ovarian; 56.4% with OVCAR-5 ovarian; 29.4% in the assay with OVCAR-4 ovarian; 18.7% in the assay on SK-OV-3 ovarian; 28.7% with IGROV1 ovarian. For the same compound, the growth in the assay with OVCAR-3 ovarian is -4.74% (active); in the assay on HS 578T breast, 36.1%; with NCI/ADR-RES ovarian, 20.9%.
On to `CN(CCCCN(C[C@H]1Cc2ncccc2CN1)[C@H]1CCCc2cccnc21)C1CCC(F)(F)CC1`, for which the growth was 92.5% with RPMI-8226 leukemia; 79% with OVCAR-5 ovarian; 108% with OVCAR-4 ovarian; 90.6% in the assay with SK-OV-3 ovarian; 111% in the assay on IGROV1 ovarian; 98.4% in the assay on OVCAR-3 ovarian. Moreover, the growth was 105% with HS 578T breast and 85.8% in the assay with NCI/ADR-RES ovarian.
`N#Cc1ccc(N2Cc3ccccc3OC3=C2C(=O)c2c(O)ccc(O)c2C3=O)cc1`: the growth was 5.99% (active) in the assay with RPMI-8226 leukemia; -1.88% (active) with OVCAR-5 ovarian; -43.4% (active) with OVCAR-4 ovarian; 63.8% in the assay on SK-OV-3 ovarian; -93.2% (active) in the assay on OVCAR-3 ovarian; -14.4% (active) in the assay with HS 578T breast. The growth in the assay with NCI/ADR-RES ovarian is 19.7%.
Take `C=C1C(=O)O[C@H]2[C@H]1CC/C(COC(=O)NCc1ccccc1OC)=C\CC[C@@]1(C)O[C@@H]21`: the growth in the assay with RPMI-8226 leukemia was 25.7%; with OVCAR-8 ovarian it was 10.5%; with OVCAR-5 ovarian, 73%; in the assay with SK-OV-3 ovarian it was 85.8%; in the assay on OVCAR-3 ovarian, -1.44% (active); with HS 578T breast, 40.1%. Besides, the growth with NCI/ADR-RES ovarian was 86%.
With `O=C(Nc1cccc(-n2cc(-c3ccncc3)c(-c3ccc(Cl)c(O)c3)n2)c1)Nc1ccc(Cl)c(C(F)(F)F)c1`, the growth in the assay on RPMI-8226 leukemia was -10.5% (active); in the assay on OVCAR-8 ovarian, -41.8% (active); in the assay on OVCAR-5 ovarian it was 23.3%; in the assay on SK-OV-3 ovarian, 7.47% (active); with IGROV1 ovarian, 10.4%; with OVCAR-3 ovarian, -43% (active). The growth is -7.39% (active) in the assay with HS 578T breast and -16.9% (active) with NCI/ADR-RES ovarian.
For `COc1ccc(Nc2nn3c(C)cc(C)nc3c2C(=O)Nc2ccc(C)cc2)c(OC)c1`, the growth in the assay with OVCAR-8 ovarian was 100%; in the assay on OVCAR-5 ovarian, 82.9%; in the assay on OVCAR-4 ovarian, 102%; in the assay on SK-OV-3 ovarian, 87.7%; with IGROV1 ovarian, 97.1%; in the assay with OVCAR-3 ovarian it was 105%. Moreover, the growth in the assay on HS 578T breast was 105%.
